Experimental data: PubChem BioAssay AID488 (PCMD, 2006)
Out of some 62,000 compounds screened, about 40 (0.06%) were called active. Rule as the data show it: active = inhibition above about 22% (passing the limit was not always enough); inconclusive = no clear call, values can overlap the other calls. What follows is part of a selection rich in actives, with near analogues and random picks from the rest.

Biological target: Cathepsin B (Homo sapiens) (UniProt P07858)
Experiment: cathepsin B inhibitors from pooled compounds, primary screen, biochemical, compound mixtures, AMC fluorescence (AID 488);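 also: 0% = enzyme without compound and 100% = no enzyme blank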
Details: Purified cathepsin B, AMC dipeptide fluorescence, active compounds read high,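 ten-compound pools at 5 µM per compound and 50 µM total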

Structure (SMILES)	inhibition
COC(=O)c1c(NC(=O)CCN2CCOCC2)sc2c1CCCC2	3.41% (inactive)
COc1ccc(C)c(Cn2c(-c3nonc3N)nc3ccccc32)c1	19.5% (inactive)
Cc1nc2nc[nH]n2c(=O)c1NC(=O)c1cccc(OCC(C)C)c1	0.08% (inactive)
O=C(COc1ccc(F)cc1)N(CC1=CCS(=O)(=O)C1)c1ccccc1	-3.79% (inactive)
CCC1CCCCN1CCNC(=O)c1[nH]c(C)c(C(C)=O)c1C (configuration not stated)	4.44% (inactive)
O=C(c1ccc(=O)[nH]c1)N(Cc1ccco1)C1(C(=O)NC2CCCCC2)CCCCC1	2.12% (inactive)
CCN(CC)P(=O)(/C(Cl)=C\Nc1c(C)n(C)n(-c2ccccc2)c1=O)N(CC)CC	-1.45% (inactive)
Nc1nonc1-c1nc2ccccc2n1Cc1ccc(F)cc1	79.6% (active)
CC(=O)Nc1cc(C(=O)O)ccc1S(=O)(=O)c1ccc(Cl)cc1	-0.3% (inactive)
CCOc1ccc(NC(=O)CCS(=O)(=O)c2cccc3nsnc23)cc1	1.87% (inactive)
CCCC(=O)C1=C(N(C)c2ccccc2)CC(C)(C)C(C(=O)OC)C1=O (configuration not stated)	6.7% (inactive)
O=C(NC(c1ccccc1)c1ccccc1)N1CCN(CCO)CC1	3.62% (inactive)
Cc1ccc(Cn2nnc3c(=O)n(CC(=O)N4CCCCC4)cnc32)cc1	-4.83% (inactive)
Cc1cc(Nc2ccc(Br)cc2F)n2ncnc2n1	-2.18% (inactive)
COc1ccc(C(=O)Nc2ccc3c(c2)OCO3)cc1OC	1.18% (inactive)
COc1ccc(OC)c(C(=O)CSc2nnc(-c3cccs3)o2)c1	-2.44% (inactive)
COc1ccc(OC)c(CNC(=O)CCc2nc(-c3cccs3)no2)c1	-0.11% (inactive)
CCOc1cc(-c2nc3cc(C)ccn3c2NCC2CCCO2)ccc1O (configuration not stated)	-4.66% (inactive)
COc1ccc(NS(=O)(=O)c2ccc(NC(C)=O)cc2)cc1OC	2.73% (inactive)
COCCOC(=O)C1=C(C)N=c2s/c(=C\c3cccs3)c(=O)n2C1c1cccs1 (configuration not stated)	5.37% (inactive)
CC1Cc2cc(/C(O)=C3\C(=O)C(=O)N(CCN4CCOCC4)C3c3ccccc3F)ccc2O1 (configuration not stated)	3.23% (inactive)
CCCOc1ccc(NC(=O)C2CCCNC2=O)cc1 (configuration not stated)	0.055% (inactive)

Structure (SMILES)	inhibition
COC(=O)c1cc(C(=O)CSc2nc(C)cc(C)n2)ccc1O	1.56% (inactive)
CCCCNC(=O)c1ccccc1NC(=O)c1ccccc1N(C)S(C)(=O)=O	7.15% (inactive)
COc1ccc(-c2nc(CS(=O)CC(=O)N3CCc4ccccc4C3)c(C)o2)cc1 (configuration not stated)	4.29% (inactive)
CC1=NCCN1S(=O)(=O)c1ccc(Br)c(C)c1	-3% (inactive)
N#CCCn1ncc2ccccc21	-3.63% (inactive)
C=CCn1c(N)c(C(=O)OCC(C)C)c2nc3ccccc3nc21	-4.76% (inactive)
CC(C)C(c1nnnn1Cc1ccccc1)N1CCC(C(N)=O)CC1 (configuration not stated)	-1.51% (inactive)
O=C(CCN1C(=O)C2C3C=CC(C3)C2C1=O)Nc1ccccc1F (configuration not stated)	1.56% (inactive)
COc1ccc(OCCCC(=O)Nc2nnc(C3CCCO3)s2)cc1 (configuration not stated)	-2.29% (inactive)
Cc1ccc(C(=O)NCC(=O)O)cc1S(=O)(=O)N1CCCCC1	1.96% (inactive)
O=C(CN1CCOCC1)Nc1c2c(nc3c1CCC3)CCC2	0.235% (inactive)
COCCCN(C(=O)Cn1ncc2c(=O)oc3ccc(C)cc3c21)C(C)c1ccncc1 (configuration not stated)	1.95% (inactive)
Cc1ccc(N2CCN(S(=O)(=O)c3ccc(F)cc3)CC2)c(C)c1	-2.33% (inactive)
COC(=O)[C@H](CCSC)NC(=O)Nc1ccc(OC)cc1	1.64% (inactive)
O=C(NCc1cccnc1)c1ccc(CS(=O)(=O)c2ccc(Br)cc2)o1	3.93% (inactive)
C=CCn1c(SCc2csc(C)n2)nc2scc(-c3ccc(C)o3)c2c1=O	5.42% (inactive)
CCOC(=O)CSc1nnc(CNC(=O)c2cccs2)n1-c1cc(OC)ccc1OC	0.53% (inactive)
Nc1nonc1-c1nc2ccccc2n1CCC(=O)O	23.8% (inactive)
O=C(CSc1nnc(-c2ccco2)n1Cc1ccccc1)NC(=O)NCc1ccco1	-0.985% (inactive)
Cc1ccc(-c2noc(-c3ccccc3C(=O)NCC3CCCO3)n2)cc1 (configuration not stated)	-4.67% (inactive)
O=c1[nH]nc(CSCc2ccccc2Cl)[nH]1	4.72% (inactive)
CCCCN(CC)C(=O)CN(C)S(=O)(=O)c1cccc2nsnc12	0.445% (inactive)

Structure (SMILES)	inhibition
Cc1ccccc1S(=O)(=O)Cc1ccc(C(=O)NCCN2CCCCC2C)o1 (configuration not stated)	3.67% (inactive)
Cc1cc(NC(=O)COC(=O)c2ccc(F)c(S(=O)(=O)N3CCOCC3)c2)no1	5.21% (inactive)
Cc1nc2cc(S(=O)(=O)C(F)(F)F)ccc2s1	1.09% (inactive)
COc1ccc(C(C)=O)cc1COC(=O)Cn1cnc2ccccc2c1=O	-0.265% (inactive)
NC(=O)CSC1=Nc2ccccc2C2=NC(CCC(=O)NCc3ccc(F)cc3)C(=O)N12 (configuration not stated)	0.205% (inactive)
CCOc1c(N2CCCCC2)c(=O)c1=O	-3.57% (inactive)
COc1ccc(-c2ccnc(SCC(=O)N3CCOCC3)n2)cc1	-0.81% (inactive)
Cn1c(SCC(=O)N2CCOCC2)nnc1-c1ccc(NC(=O)c2ccccc2F)cc1	-2.64% (inactive)
O=C(NCCN1CCOCC1)c1ccc2c(c1)ncn2C1CCCC1	2.62% (inactive)
COC(=O)Cn1c(=NC(=O)CSCC(=O)Nc2cc(C)on2)sc2ccccc21	-5.38% (inactive)
C=CCNC(=O)c1cc(-c2ccccc2O)on1	-1.28% (inactive)
CC(C)c1ccc(NS(=O)(=O)c2cn(C)c(=O)n(C)c2=O)cc1	3.38% (inactive)
C=CCC(NCCCO)c1cccc(OC)c1OC (configuration not stated)	0.355% (inactive)
COc1ccc(CCN2CNc3c(c(=O)n(C)c(=O)n3C)C2)cc1OC	0.085% (inactive)
CCCn1c(SCC(=O)N2CCc3ccccc32)nnc1-c1ccncc1	5.11% (inactive)
O=C(NCc1ccccn1)c1c(O)c2c([nH]c1=O)CCCC2	4.33% (inactive)
CC(C)C[C@H](NC(=O)[C@@H]1O[C@H]1C(=O)O)C(=O)NCCCCN=C(N)N	99.7% (active)
CCOC(=O)c1cc2occc2n1CC(=O)N1CCN(C(=O)c2ccco2)CC1	0.785% (inactive)
Cc1ccc(SCCN2C(=O)NC(C)(C)C2=O)cc1	3.79% (inactive)
COc1ccc(S(=O)(=O)N2CCCCC2)cc1Br	2.55% (inactive)
Cc1cc(/C=N/n2cnnc2)c(C)n1-c1ccc2ncccc2c1	0.4% (inactive)
CCOC(=O)N1CCC(C(N)=O)CC1	7.54% (inactive)

Structure (SMILES)	inhibition
O=C(NCCN1C(=O)C2C3C=CC(C3)C2C1=O)Nc1ccccn1 (configuration not stated)	7.59% (inactive)
COC(=O)C1=C(N)Oc2cc(C)oc(=O)c2C1c1cccnc1 (configuration not stated)	1.64% (inactive)
CCCCn1c(CCCNC(=O)CC)nc2ccccc21	1.44% (inactive)
COc1cc(=O)[nH]c(=O)n1C(=O)Cc1ccccc1	3.21% (inactive)
CC1CCC(NC(=O)c2ccc(N3CCCC3=O)cc2)CC1 (configuration not stated)	-4.06% (inactive)
CCOC(=O)COc1ccc(Cl)cc1C1NC(=O)NC(C)=C1C(C)=O (configuration not stated)	-5.4% (inactive)
CCCNc1ncnc2sc(C)c(C)c12	2.56% (inactive)
CC1=CC(C)(C)N(C(=O)CSc2nnc(-c3ccccc3)o2)c2ccc(C)cc21	1.93% (inactive)
Cc1cc(Cl)c(S(=O)(=O)NCc2cccnc2)cc1OCC(N)=O	7.41% (inactive)
CCC1Oc2ccc(Cl)cc2N(CC(=O)O)C1=O (configuration not stated)	4.82% (inactive)
CCOC(=O)N1CCN(C(=O)c2ccc(S(=O)(=O)c3ccc(C)cc3)c(NC(C)=O)c2)CC1	0.155% (inactive)
Cc1ccc(C)c(S(=O)(=O)n2cnc3ccccc32)c1	-4.15% (inactive)
Cc1ccc(S(=O)(=O)N(C)CC(=O)N2CCc3ccccc32)cc1	-2.02% (inactive)
CCOc1ccc(CC(=O)Nc2ccc(S(=O)(=O)Nc3cc(C)on3)cc2)cc1OCC	3.38% (inactive)
CC(C)(C)Nc1c(N)c(=O)oc2ccccc12	1.79% (inactive)
CCOC(=O)CSc1nnc(CNC(=O)c2cccs2)n1-c1ccccc1	3.94% (inactive)
O=C(Cn1c(-c2cncs2)nc2ccccc21)NC1CCCC1	1.92% (inactive)
Cn1cccc1Cc1nnc(SCC(=O)NCCc2ccccc2)n1-c1ccc(F)cc1	4.42% (inactive)
N#Cc1cccc(NC(=O)CCC2CCCC2)c1	0.985% (inactive)
CCN(C(=O)CSc1ncn[nH]1)c1cccc2ccccc12	5.46% (inactive)
O=c1c2c(nc3n1CCCCC3)sc1c(O)cccc12	5.69% (inactive)
Cc1ccc(C(=O)CSc2nnc(Cn3nnc4ccccc43)n2C)cc1	-0.39% (inactive)

Structure (SMILES)	inhibition
O=C(Cn1cc(C(=O)c2cccs2)c2ccccc21)NCc1cccs1	-1.35% (inactive)
C/C(Cl)=C\Cn1c(Nc2cccc(C)c2)nc2c1c(=O)n(C)c(=O)n2C	5.3% (inactive)
COc1cccc(NS(=O)(=O)c2ccc3[nH]cc(C(=O)NCCCOC(C)C)c(=O)c3c2)c1	5.5% (inactive)
CCCC(=O)N1c2ccccc2NC2=C(C(=O)CCC2)C1c1ccc(F)cc1 (configuration not stated)	4.79% (inactive)
COc1ccc(C(CC(=O)O)NC(=O)Cc2ccccc2)cc1 (configuration not stated)	-0.455% (inactive)
CCC(C)Sc1nc(C)nc2c1c(=O)n(C)c(=O)n2C (configuration not stated)	2.91% (inactive)
CC(=O)c1c(N2CCOCC2)nc(=S)n(Cc2ccccc2)c1C	-2.31% (inactive)
CN1CCN(CC(=O)C23CC4CC(CC(C4)C2)C3)CC1	-16% (inactive)
CSC1=N/C(=C\C=C\c2cccs2)C(=O)S1	9% (inactive)
NC(=O)C1CCN(C(=O)c2ccc(C(F)(F)F)cc2)CC1	-1.58% (inactive)
Cn1c(=O)cc(SCC(=O)N2CCN(C(=O)c3ccco3)CC2)c2ccccc21	2.19% (inactive)
CCN(CC)C(=O)c1sc(NC(=O)c2ccco2)c(C#N)c1C	7.73% (inactive)
Cc1c(C(=O)Nc2ccccc2Cl)oc2ccc(S(=O)(=O)N3CCC4(CC3)OCCO4)cc12	6.83% (inactive)
C=C1c2cc(CC)ccc2NC(=O)N1c1ccc(C)cc1	5.66% (inactive)
CC(=O)c1c(C)[nH]c(C(=O)NCCCN2CCCC2)c1C	3.25% (inactive)
C=CCN(c1ccc(C(N)=O)cc1)S(C)(=O)=O	1.82% (inactive)
O=C(NCc1ccco1)c1cc(-c2cccnc2)nc2ccc(Cl)cc12	-4.83% (inactive)
Cn1c(=O)c2c(n(Cc3ccccc3)c1=O)NC(=O)C2CC(=O)N1CCc2ccccc2C1 (configuration not stated)	0.76% (inactive)
CN(C)/C=C/c1c(C#N)c(=O)ncn1Cc1ccccc1	4.44% (inactive)
